In paper PMC5540273 (PLoS ONE, 2017):

Legend:
Conditions in all cases: concentration: 1 μM, replicates: in singlicate; n = 1
BMX = tested on: BMX
BRAF = tested on: BRAF
BRK = tested on: T1, BRK
T1 construct: gene PTK6

BRSK1 = tested on: BRSK1
BRSK2 = tested on: BRSK2
BTK = tested on: BTK
BUB1 = tested on: BUB1
CAMK1B = tested on: CAMK1B
CAMK1D = tested on: CAMK1D
CAMK1G = tested on: CAMK1G
CAMK1 = tested on: CAMK1
CAMK2A = tested on: CAMK2A
CAMK2B = tested on: CAMK2B
CAMK2D = tested on: CAMK2D
CAMK2G = tested on: CAMK2G
CAMK4 = tested on: CAMK4
CAMKK1 = tested on: CAMKK1
CAMKK2 = tested on: CAMKK2
CASK = tested on: CASK
CDC2L1 = tested on: T2, CDC2L1
T2 construct: gene CDK11B
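Further: KINOMEscan kinase panel screen.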

Structure (SMILES) | %Inh (BMX) [%] | %Inh (BRAF) [%] | %Inh (BRK) [%] | %Inh (BRSK1) [%] | %Inh (BRSK2) [%] | %Inh (BTK) [%] | %Inh (BUB1) [%] | %Inh (CAMK1B) [%] | %Inh (CAMK1D) [%] | %Inh (CAMK1G) [%] | %Inh (CAMK1) [%] | %Inh (CAMK2A) [%] | %Inh (CAMK2B) [%] | %Inh (CAMK2D) [%] | %Inh (CAMK2G) [%] | %Inh (CAMK4) [%] | %Inh (CAMKK1) [%] | %Inh (CAMKK2) [%] | %Inh (CASK) [%] | %Inh (CDC2L1) [%]
Cl.Cl.NCC(NC(=O)c1cc(-c2ccccc2)c(-c2ccnc3[nH]ccc23)s1)c1ccccc1 (stereo not shown) [GSK1321561] | 38 | 9 | 8 | 0 | 0 | 0 | 72 | 24 | 5 | 0 | 4 | 0 | 0 | 5 | 0 | 0 | 15 | 10 | 13 | 0
Fc1ccc(-c2ncn(C3CCNCC3)c2-c2ccnc(Oc3ccc(-c4ccccc4)cc3)n2)cc1 [SB-245391] | 0 | 23 | 7 | 14 | 16 | 57 | 20 | 4 | 30 | 4 | 30 | 20 | 0 | 14 | 17 | 0 | 22 | 20 | 7 | 11
Cl.Cl.NCC(NCc1ccc(-c2ccnc3[nH]ccc23)s1)c1ccccc1 (stereo not shown) [GSK1321565] | 8 | 0 | 0 | 0 | 0 | 0 | 64 | 59 | 17 | 11 | 10 | 0 | 0 | 13 | 19 | 0 | 0 | 9 | 0 | 0
COc1cccc(C(=O)Nc2cccc(Oc3ccc4nc(NC(=O)C5CC5)cn4n3)c2)c1 | 77 | 96.5 | 21 | 4 | 0 | 9 | 0 | 0 | 17 | 21 | 16 | 11 | 18 | 15 | 0 | 8 | 6 | 0 | 3 | 0
CC(=O)Nc1nc2cnc(Nc3cc(NC(=O)c4cccc(C5(C#N)CC5)c4Cl)ccc3C)nc2s1 | 1 | 99.4 | 30 | 10 | 0 | 0 | 0 | 0 | 30 | 0 | 35 | 13 | 0 | 0 | 10 | 0 | 14 | 12 | 0 | 43
Cc1occc1-c1ncc(OC[C@@H](N)Cc2c[nH]c3ccccc23)cc1-c1ccc2[nH]nc(C)c2c1.O=C(O)C(F)(F)F [GSK682037] | 22 | 0 | 7 | 0 | 0 | 0 | 23 | 29 | 82 | 27 | 25 | 20 | 27 | 47 | 52 | 0 | 19 | 16 | 11 | 0
Nc1ncc(-c2ccc3nccc(-c4ccncc4)c3c2)cc1S(=O)(=O)N1CCOCC1 [GSK1627798] | 16 | 15 | 8 | 0 | 0 | 0 | 12 | 0 | 36 | 16 | 27 | 0 | 0 | 0 | 49 | 0 | 57 | 78 | 48 | 0
C[C@@H](Oc1cc(-n2cnc3cc(-c4ccnc(NCCS(C)(=O)=O)c4)ccc32)sc1C(N)=O)c1ccccc1Cl [GSK907232] | 23 | 0 | 20 | 55 | 78 | 0 | 31 | 31 | 15 | 13 | 15 | 0 | 0 | 5 | 33 | 0 | 21 | 80 | 57 | 0
COc1ccc(-c2coc3ccc(-c4nnc(SCc5ccc(OC)c(C(F)(F)F)c5)o4)cc23)cc1 | 29 | 0 | 0 | 0 | 13 | 0 | 0 | 8 | 14 | 3 | 0 | 0 | 1 | 7 | 0 | 12 | 1 | 2 | 1 | 0
c1ccc(Oc2ccc(Nc3ccnc4cc(-c5ccc(CNCCN6CCOCC6)o5)ccc34)cc2)nc1 [GW567145] | 20 | 0 | 85 | 0 | 0 | 86 | 54 | 0 | 2 | 0 | 26 | 0 | 0 | 0 | 1 | 0 | 0 | 0 | 0 | 0
COc1ccc(Nc2nccc(N3CCC(NC(=O)Nc4cccc(OC)c4)C3)n2)cc1 (stereo not shown) [GSK1379742] | 0 | 2 | 10 | 4 | 0 | 0 | 29 | 17 | 0 | 0 | 0 | 0 | 0 | 2 | 9 | 4 | 5 | 4 | 13 | 0
CN(C)Cc1ccc(-c2ccc3c(Nc4ccc(Oc5ccccn5)cc4)ccnc3c2)o1 [GW567148] | 12 | 1 | 95.2 | 0 | 0 | 74 | 0 | 0 | 0 | 0 | 27 | 0 | 0 | 0 | 15 | 0 | 0 | 0 | 0 | 0
CC(C)(C)c1ccc2nccc(Nc3cccc(O)c3)c2c1 [GW856795] | 0 | 41 | 51 | 0 | 11 | 43 | 24 | 68 | 13 | 0 | 0 | 0 | 0 | 0 | 0 | 0 | 2 | 0 | 0 | 0
O=C(Nc1cccc(-c2nn3ccccc3c2-c2ccnc(Nc3cccc(F)c3)n2)c1)c1c(F)ccc(F)c1Cl [GSK357952] | 63 | 36 | 69 | 5 | 0 | 42 | 29 | 21 | 12 | 0 | 12 | 0 | 0 | 0 | 0 | 13 | 0 | 0 | 4 | 0
Cl.c1ccc(-c2ccc3c(Nc4ccc5[nH]ncc5c4)ccnc3c2)nc1 [GW440137] | 0 | 7 | 20 | 0 | 2 | 0 | 47 | 36 | 18 | 5 | 11 | 0 | 0 | 12 | 16 | 0 | 0 | 19 | 13 | 0
Nc1ncnc2c1nc(-c1ccccc1)n2-c1ccccc1 [SKF-97293] | 15 | 6 | 1 | 15 | 27 | 0 | 46 | 6 | 8 | 0 | 13 | 3 | 1 | 18 | 4 | 0 | 0 | 6 | 17 | 0
Nc1n[nH]c2cnc(-c3ccccc3)cc12 [SB-642124] | 5 | 7 | 19 | 13 | 7 | 0 | 44 | 8 | 0 | 10 | 5 | 0 | 13 | 17 | 22 | 0 | 1 | 0 | 26 | 0
c1ccc(-c2n[nH]cc2Nc2ccnc3ccccc23)nc1 [GW694077] | 6 | 0 | 0 | 0 | 0 | 0 | 88 | 49 | 30 | 9 | 20 | 21 | 17 | 19 | 23 | 0 | 13 | 28 | 33 | 0
COC(=O)Nc1nc2ccc(Oc3ccc(NC(=O)Nc4cc(C(F)(F)F)ccc4F)cc3)cc2n1C.Cl [GW692089] | 5 | 57 | 0 | 0 | 26 | 59 | 42 | 0 | 1 | 0 | 0 | 0 | 0 | 0 | 3 | 0 | 4 | 0 | 1 | 0
CSc1cccc2c(-c3ccncn3)c(-c3ccc(F)cc3)nn12 [GW514786] | 14 | 13 | 9 | 14 | 0 | 11 | 89 | 0 | 7 | 0 | 0 | 0 | 0 | 0 | 10 | 0 | 0 | 0 | 45 | 0
